# PubChem BioAssay (EPA / NIEHS)
# Activity calls are given as the source filed them. How the source made its calls: active means hit-call score of the fitted dose curve at least 0.9, where 1 is the maximum; inactive means score below 0.9.
# Test: ATG_RORE_CIS: Attagene CIS-FACTORIAL HepG2 Assay for human RAR-related Orphan Receptor Element (RORE) (AID 2282959)
# Conditions: HepG2 Attagene cis-factorial RORE reporter, mRNA; actives raise or lower the signal
# Experimental: ATG_CIS is a cell-based, multiplexed-readout assay that uses HepG2, a human liver cell line, with measurements taken at 24 hours after chemical dosing in a 24-well plate.ATG_RORE_CIS is one of 52 assay component(s) measured or calculated from the ATG_CIS assay. It is designed to make measurements of mRNA induction, a form of inducible reporter, as detected with fluorescence intensity signals by Reverse transcription polymerase chain reaction (RT-PCR) and Capillary electrophoresis technology.Data from the assay component ATG_RORE_CIS was analyzed into 1 assay endpoint. This assay endpoint, ATG_RORE_CIS, was analyzed with bidirectional fitting relative to DMSO as the negative control and baseline of activity. Using a type of inducible reporter, measures of mRNA for gain or loss-of-signal activity can be used to understand the reporter gene at the transcription factor-level as they relate to the gene RORA and RORB and RORC. Furthermore, this assay endpoint can be referred to as a primary readout, because this assay has produced multiple assay endpoints where this one serves a reporter gene function. To generalize the intended target to other relatable targets, this assay endpoint is annotated to the nuclear receptor intended target family, where the subfamily is orphan.
# Human liver HepG2 cells are transiently transfected with multiple reporter transcription units (MRTUs) in 6-well plates using FuGene 6 reagent (Roche; 3 ml FuGene/1 mg DNA). The MRTU constructs are regulated by a cis-regulating element (promoter). […] A major difference between the CIS and TRANS system is that in CIS activities of endogenous TFs are measured, whereas the TRANS assay evaluates changes in activities of exogenous, chimeric NR-Gal4 proteins. […] At the end of 24 hour incubation, total RNA was isolated using TriZol reagent (Invitrogen). The isolated RNA is then reverse-transcribed using oligo(dT) primer and Mo-MLV reverse transcriptase (Invitrogen) with DNAse I (Ambion) treatment for 30 min. The one-tenth of the produced cDNA was amplified by PCR using Taq DNA polymerase (Invitrogen) and two reporter sequence-specific primers. The PCR products were fluorescently labeled by primer extension with 6-arboxyfluorescein (6-FAM) 5'-labeled reporter sequence-specific primer (2 min at 95 C, 20 s at 68 C and 10 min at 72 C) and these products were digested with 5U of HpaI (New England Biolabs) for 2h at 37 C. The fragments were purified using Qiaquick PCR columns (Qiagen), analyzed on an ABI 3130xL genetic analyzer (Applied Biosystems) with peak positions identified by using a set of X-rhodamine (ROX)-labeled MapMarker1000 molecular weight standards (BioVentures). The raw capillary electrophoresis data was processed using Attagraph software (Attagene).
Structure (SMILES),outcome,AC50
COc1ccc(Cl)cc1C,inactive,–
C=CCOc1nc(OCC=C)nc(OCC=C)n1,inactive,–
COc1cc(C=O)ccc1OC(=O)C(C)C,inactive,–
CCCCCOC(=O)CCC,inactive,–
O=C(Oc1ccccc1)c1ccc(O)cc1,inactive,–
CNCCCC12CCC(c3ccccc31)c1ccccc12,inactive,–
CCC(C(=O)NC(N)=O)c1ccccc1 (stereo not given),inactive,–
CC(C=O)Cc1ccc(C(C)C)cc1 (stereo not given),inactive,–
c1ccc2c(c1)c1cccc3ccc4cccc2c4c31,inactive,–
C=CC(=O)OCCn1c(=O)n(CCOC(=O)C=C)c(=O)n(CCOC(=O)C=C)c1=O,inactive,–
CCCCCCOC(=O)CC,inactive,–
CC(C)CCCCCCCOC(=O)c1ccc(C(=O)OCCCCCCCC(C)C)c(C(=O)OCCCCCCCC(C)C)c1,inactive,–
Sc1nc(S)nc(S)n1,inactive,–
CCC/C=C/C=O,inactive,–
CC1CCC2CC1C2(C)C (stereo not given),inactive,–
CC1COc2ccccc2N1C(=O)C(Cl)Cl (stereo not given),inactive,–
C[Si](O[Si](C)(C)C)O[Si](C)(C)C,inactive,–
OCCOCCOCCOCCO,inactive,–
FC1(F)C(F)(F)C(F)(F)C2(F)C(F)(C1(F)F)C(F)(F)C(F)(F)C1(F)C(F)(F)C(F)(F)C(F)(F)C(F)(F)C12F (stereo not given),inactive,–
CC1CCC(C(C)CS)CC1S (stereo not given),inactive,–

Structure (SMILES),outcome,AC50
CC1(CO)CN(c2ccccc2)NC1=O (stereo not given),inactive,–
O=C(O)CCSCCC(=O)O,inactive,–
Cc1cccc(C)c1C,inactive,–
C=CC(=O)OCC(O)COc1ccccc1 (stereo not given),inactive,–
CC1(C)OC[C@@H]2O[C@@]3(C(=O)O)OC(C)(C)O[C@H]3[C@@H]2O1,inactive,–
BrC1CCC(Br)C(Br)CCC(Br)C(Br)CCC1Br (stereo not given),inactive,–
O=[N+]([O-])c1ccc(Nc2ccc(Nc3ccccc3)c(S(=O)(=O)O)c2)c([N+](=O)[O-])c1,–,40.1 µM (active)
N#Cc1ccc(CC(=NNC(=O)Nc2ccc(OC(F)(F)F)cc2)c2cccc(C(F)(F)F)c2)cc1,inactive,–
CCn1c2ccccc2c2cc(N)ccc21,–,67.9 µM (active)
c1cc(C(c2ccc(OCC3CO3)cc2)c2ccc(OCC3CO3)cc2)ccc1OCC1CO1 (stereo not given),inactive,–
CCCCCCOC(=O)CCCCC,inactive,–
CC(C)OP(=O)(CP(=O)(OC(C)C)OC(C)C)OC(C)C,inactive,–
CC(C)c1cccc(O)c1,inactive,–
C=CC(C)(CCC=C(C)C)OC=O (stereo not given),inactive,–
Clc1sc(Cl)c(Cl)c1Cl,inactive,–
Cc1ccc(S)cc1,inactive,–
c1ccc2sc(SN(C3CCCCC3)C3CCCCC3)nc2c1,inactive,–
O=C1NC(=O)c2ccccc21,inactive,–
Cc1cccc(Nc2ccccc2C(=O)O)c1C,inactive,–
O=C(O)CCCCC1CCSS1 (stereo not given),inactive,–
